According to ChEMBL document CHEMBL1961873, “Compounds: GSK PKIS; Assays: Nanosyn kinase panel” (2012):
“And” between values parts separate entries of the source, which are not always exact repeats. Equal values may be shown once.

Tests used:
[1] = target: Tyrosine-protein kinase receptor UFO (Homo sapiens) (UniProt P30530); details: at 1 µM
[2] = target: Tyrosine-protein kinase Blk (Homo sapiens) (UniProt P51451); details: at 0.1 µM
[3] = target: Tyrosine-protein kinase Blk (Homo sapiens) (UniProt P51451); details: at 1 µM
[4] = target: T1, Cytoplasmic tyrosine-protein kinase BMX (Homo sapiens) (UniProt P51813); details: at 0.1 µM
T1 sequence (whole entry): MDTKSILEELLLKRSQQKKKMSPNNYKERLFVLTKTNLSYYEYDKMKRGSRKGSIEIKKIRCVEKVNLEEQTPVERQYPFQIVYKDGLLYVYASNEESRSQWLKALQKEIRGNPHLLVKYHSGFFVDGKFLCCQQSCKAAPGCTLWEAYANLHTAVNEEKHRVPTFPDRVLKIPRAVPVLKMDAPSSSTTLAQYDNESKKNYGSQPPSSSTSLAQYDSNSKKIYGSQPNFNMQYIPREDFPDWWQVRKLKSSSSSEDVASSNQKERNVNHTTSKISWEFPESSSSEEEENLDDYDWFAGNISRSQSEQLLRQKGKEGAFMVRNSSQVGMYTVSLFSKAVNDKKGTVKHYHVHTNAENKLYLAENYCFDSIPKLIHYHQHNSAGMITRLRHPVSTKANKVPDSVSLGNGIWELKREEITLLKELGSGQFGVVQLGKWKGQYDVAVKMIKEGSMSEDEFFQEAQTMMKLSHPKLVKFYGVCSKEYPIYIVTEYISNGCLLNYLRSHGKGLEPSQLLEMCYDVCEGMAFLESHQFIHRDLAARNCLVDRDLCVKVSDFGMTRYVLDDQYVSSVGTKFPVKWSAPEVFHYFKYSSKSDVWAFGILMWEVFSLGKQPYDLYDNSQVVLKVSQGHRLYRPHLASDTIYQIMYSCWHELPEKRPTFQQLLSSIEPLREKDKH

[5] = target: T1, Cytoplasmic tyrosine-protein kinase BMX (Homo sapiens); details: at 1 µM
[6] = target: Protein-tyrosine kinase 6 (Homo sapiens) (UniProt Q13882); details: at 0.1 µM
[7] = target: Protein-tyrosine kinase 6 (Homo sapiens) (UniProt Q13882); details: at 1 µM
[8] = target: Tyrosine-protein kinase BTK (Homo sapiens) (UniProt Q06187); details: at 0.1 µM
[9] = target: Tyrosine-protein kinase BTK (Homo sapiens) (UniProt Q06187); details: at 1 µM
[10] = target: Tyrosine-protein kinase CSK (Homo sapiens) (UniProt P41240); details: at 0.1 µM
[11] = target: Tyrosine-protein kinase CSK (Homo sapiens) (UniProt P41240); details: at 1 µM
[12] = target: T2, Discoidin domain-containing receptor 2 (Homo sapiens) (UniProt Q16832); details: at 0.1 µM
T2 sequence (whole entry): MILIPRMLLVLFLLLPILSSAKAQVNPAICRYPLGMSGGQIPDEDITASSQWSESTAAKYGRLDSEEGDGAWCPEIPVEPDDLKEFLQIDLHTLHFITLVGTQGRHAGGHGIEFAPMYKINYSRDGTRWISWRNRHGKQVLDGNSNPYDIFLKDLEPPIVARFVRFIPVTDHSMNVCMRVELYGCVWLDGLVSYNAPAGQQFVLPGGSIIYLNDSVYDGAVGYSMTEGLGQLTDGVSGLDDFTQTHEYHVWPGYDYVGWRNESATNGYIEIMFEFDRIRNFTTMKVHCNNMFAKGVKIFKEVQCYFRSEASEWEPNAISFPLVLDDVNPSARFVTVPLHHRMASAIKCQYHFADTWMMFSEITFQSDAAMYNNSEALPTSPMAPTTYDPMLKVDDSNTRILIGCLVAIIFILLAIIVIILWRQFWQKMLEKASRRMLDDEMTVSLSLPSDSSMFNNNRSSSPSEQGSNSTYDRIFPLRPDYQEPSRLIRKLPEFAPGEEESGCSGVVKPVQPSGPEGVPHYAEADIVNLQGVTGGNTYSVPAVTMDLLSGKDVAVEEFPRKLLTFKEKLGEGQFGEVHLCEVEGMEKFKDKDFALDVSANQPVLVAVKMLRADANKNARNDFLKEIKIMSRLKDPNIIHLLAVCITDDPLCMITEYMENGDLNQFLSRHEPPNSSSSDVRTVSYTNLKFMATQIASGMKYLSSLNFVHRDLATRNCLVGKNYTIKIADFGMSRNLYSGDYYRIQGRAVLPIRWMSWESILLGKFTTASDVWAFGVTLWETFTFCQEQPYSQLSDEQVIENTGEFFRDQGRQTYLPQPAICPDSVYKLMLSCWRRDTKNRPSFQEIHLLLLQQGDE

[13] = target: T2, Discoidin domain-containing receptor 2 (Homo sapiens); details: at 1 µM
[14] = target: Epidermal growth factor receptor (Homo sapiens) (UniProt P00533); details: at 0.1 µM
[15] = target: Epidermal growth factor receptor (Homo sapiens) (UniProt P00533); details: at 1 µM
[16] = test system: Epidermal growth factor receptor (Homo sapiens), P00533 [L858R]; details: at 0.1 µM
[17] = test system: Epidermal growth factor receptor (Homo sapiens), P00533 [L858R]; details: at 1 µM
[18] = test system: Epidermal growth factor receptor (Homo sapiens), P00533 [L861Q]; details: at 0.1 µM
[19] = test system: Epidermal growth factor receptor (Homo sapiens), P00533 [L861Q]; details: at 1 µM
[20] = test system: Epidermal growth factor receptor (Homo sapiens), P00533 [T790M]; details: at 0.1 µM

Tyrosine-protein kinase Blk (Homo sapiens), sequence (P51451 2-505 limits assumed): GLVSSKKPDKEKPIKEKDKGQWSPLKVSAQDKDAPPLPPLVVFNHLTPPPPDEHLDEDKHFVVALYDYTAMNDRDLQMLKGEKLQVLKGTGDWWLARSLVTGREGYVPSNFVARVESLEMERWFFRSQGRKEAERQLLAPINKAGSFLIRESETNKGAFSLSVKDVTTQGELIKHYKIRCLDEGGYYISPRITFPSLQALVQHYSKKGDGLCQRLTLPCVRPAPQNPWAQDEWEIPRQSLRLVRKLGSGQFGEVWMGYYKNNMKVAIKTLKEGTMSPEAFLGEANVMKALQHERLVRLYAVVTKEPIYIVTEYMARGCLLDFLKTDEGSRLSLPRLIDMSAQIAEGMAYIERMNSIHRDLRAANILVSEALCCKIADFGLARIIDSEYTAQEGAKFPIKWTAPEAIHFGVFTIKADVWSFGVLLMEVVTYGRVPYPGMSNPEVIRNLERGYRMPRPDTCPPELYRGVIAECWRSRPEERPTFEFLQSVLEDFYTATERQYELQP
Tyrosine-protein kinase CSK (Homo sapiens), sequence (P41240 2-450 limits assumed): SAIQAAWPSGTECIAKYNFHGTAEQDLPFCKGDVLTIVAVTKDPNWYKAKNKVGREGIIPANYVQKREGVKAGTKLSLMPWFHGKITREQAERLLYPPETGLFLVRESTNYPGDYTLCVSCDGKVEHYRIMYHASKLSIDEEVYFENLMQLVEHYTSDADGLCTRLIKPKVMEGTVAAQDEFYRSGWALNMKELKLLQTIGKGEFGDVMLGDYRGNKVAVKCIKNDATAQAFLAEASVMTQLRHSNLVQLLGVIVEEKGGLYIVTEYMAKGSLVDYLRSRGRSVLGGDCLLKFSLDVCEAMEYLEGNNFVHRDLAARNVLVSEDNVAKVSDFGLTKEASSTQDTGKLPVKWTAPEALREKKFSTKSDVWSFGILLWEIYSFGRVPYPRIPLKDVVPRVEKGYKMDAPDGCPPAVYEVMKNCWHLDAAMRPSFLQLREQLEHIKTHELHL
Protein-tyrosine kinase 6 (Homo sapiens), sequence (Q13882 whole entry, looked up): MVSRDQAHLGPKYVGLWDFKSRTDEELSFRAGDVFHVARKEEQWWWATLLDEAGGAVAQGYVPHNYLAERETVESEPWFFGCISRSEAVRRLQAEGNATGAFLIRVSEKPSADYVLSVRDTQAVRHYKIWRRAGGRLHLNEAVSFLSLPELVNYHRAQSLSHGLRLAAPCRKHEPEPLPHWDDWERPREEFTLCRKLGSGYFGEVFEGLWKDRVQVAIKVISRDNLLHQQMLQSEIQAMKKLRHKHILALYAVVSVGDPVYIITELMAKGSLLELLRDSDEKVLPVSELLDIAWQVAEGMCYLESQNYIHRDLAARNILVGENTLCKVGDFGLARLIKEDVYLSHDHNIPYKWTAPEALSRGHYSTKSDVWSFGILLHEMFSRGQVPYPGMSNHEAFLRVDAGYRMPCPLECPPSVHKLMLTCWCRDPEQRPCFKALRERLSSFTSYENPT
Epidermal growth factor receptor (Homo sapiens), sequence (P00533 whole entry): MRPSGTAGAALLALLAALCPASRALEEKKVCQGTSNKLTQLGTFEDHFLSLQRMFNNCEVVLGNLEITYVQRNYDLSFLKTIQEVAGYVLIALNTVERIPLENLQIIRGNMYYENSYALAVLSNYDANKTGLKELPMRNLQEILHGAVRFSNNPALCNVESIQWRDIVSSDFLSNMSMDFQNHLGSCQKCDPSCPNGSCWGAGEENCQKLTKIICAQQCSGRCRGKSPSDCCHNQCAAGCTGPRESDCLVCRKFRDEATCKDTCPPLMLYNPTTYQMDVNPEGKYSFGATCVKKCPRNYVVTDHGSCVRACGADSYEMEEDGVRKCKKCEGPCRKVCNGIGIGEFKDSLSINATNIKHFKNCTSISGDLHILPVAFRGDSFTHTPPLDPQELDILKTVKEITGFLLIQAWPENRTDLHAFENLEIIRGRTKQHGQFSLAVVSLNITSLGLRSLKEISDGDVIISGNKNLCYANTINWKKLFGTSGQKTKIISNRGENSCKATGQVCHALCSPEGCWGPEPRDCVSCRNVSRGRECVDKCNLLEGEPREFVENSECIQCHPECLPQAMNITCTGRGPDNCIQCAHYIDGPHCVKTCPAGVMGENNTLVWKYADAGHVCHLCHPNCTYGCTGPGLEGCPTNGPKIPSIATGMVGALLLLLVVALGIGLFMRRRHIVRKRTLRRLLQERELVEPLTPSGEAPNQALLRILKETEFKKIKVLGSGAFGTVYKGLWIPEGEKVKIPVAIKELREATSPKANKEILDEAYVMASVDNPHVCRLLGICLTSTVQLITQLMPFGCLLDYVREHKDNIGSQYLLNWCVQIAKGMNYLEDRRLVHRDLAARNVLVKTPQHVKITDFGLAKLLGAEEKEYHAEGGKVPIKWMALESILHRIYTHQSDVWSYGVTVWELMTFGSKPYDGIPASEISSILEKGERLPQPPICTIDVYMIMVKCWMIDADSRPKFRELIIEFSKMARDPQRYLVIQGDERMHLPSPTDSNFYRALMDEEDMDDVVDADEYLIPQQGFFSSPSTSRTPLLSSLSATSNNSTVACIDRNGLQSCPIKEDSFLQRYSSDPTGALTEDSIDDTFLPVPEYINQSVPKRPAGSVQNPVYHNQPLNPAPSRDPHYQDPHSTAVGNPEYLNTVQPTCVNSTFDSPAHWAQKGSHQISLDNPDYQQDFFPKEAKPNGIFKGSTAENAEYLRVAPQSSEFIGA
Tyrosine-protein kinase receptor UFO (Homo sapiens), sequence (P30530 whole entry): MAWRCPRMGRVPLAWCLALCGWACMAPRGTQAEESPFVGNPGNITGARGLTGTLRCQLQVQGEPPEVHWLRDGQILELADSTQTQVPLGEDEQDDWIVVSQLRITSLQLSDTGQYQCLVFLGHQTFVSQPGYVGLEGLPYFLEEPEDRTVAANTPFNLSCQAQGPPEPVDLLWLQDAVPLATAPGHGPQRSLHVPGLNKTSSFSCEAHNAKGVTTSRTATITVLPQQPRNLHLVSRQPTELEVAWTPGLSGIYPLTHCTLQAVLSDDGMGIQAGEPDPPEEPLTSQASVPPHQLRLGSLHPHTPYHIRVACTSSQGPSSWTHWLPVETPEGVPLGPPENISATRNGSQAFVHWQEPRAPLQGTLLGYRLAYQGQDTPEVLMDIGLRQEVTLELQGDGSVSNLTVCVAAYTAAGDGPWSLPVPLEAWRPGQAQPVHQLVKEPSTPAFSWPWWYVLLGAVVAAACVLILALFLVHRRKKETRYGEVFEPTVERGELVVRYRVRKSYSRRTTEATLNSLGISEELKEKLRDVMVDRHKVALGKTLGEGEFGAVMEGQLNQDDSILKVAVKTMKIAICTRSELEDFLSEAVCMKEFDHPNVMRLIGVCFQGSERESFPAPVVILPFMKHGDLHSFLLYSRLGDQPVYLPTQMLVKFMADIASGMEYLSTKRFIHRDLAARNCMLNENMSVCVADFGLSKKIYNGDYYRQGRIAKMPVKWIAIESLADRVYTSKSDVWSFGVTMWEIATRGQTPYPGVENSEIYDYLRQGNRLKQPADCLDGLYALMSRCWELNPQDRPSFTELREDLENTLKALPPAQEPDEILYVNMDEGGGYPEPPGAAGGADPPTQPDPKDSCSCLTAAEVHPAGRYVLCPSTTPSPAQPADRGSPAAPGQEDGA
Epidermal growth factor receptor (Homo sapiens), P00533 [L858R], sequence (P00533 whole entry L858R): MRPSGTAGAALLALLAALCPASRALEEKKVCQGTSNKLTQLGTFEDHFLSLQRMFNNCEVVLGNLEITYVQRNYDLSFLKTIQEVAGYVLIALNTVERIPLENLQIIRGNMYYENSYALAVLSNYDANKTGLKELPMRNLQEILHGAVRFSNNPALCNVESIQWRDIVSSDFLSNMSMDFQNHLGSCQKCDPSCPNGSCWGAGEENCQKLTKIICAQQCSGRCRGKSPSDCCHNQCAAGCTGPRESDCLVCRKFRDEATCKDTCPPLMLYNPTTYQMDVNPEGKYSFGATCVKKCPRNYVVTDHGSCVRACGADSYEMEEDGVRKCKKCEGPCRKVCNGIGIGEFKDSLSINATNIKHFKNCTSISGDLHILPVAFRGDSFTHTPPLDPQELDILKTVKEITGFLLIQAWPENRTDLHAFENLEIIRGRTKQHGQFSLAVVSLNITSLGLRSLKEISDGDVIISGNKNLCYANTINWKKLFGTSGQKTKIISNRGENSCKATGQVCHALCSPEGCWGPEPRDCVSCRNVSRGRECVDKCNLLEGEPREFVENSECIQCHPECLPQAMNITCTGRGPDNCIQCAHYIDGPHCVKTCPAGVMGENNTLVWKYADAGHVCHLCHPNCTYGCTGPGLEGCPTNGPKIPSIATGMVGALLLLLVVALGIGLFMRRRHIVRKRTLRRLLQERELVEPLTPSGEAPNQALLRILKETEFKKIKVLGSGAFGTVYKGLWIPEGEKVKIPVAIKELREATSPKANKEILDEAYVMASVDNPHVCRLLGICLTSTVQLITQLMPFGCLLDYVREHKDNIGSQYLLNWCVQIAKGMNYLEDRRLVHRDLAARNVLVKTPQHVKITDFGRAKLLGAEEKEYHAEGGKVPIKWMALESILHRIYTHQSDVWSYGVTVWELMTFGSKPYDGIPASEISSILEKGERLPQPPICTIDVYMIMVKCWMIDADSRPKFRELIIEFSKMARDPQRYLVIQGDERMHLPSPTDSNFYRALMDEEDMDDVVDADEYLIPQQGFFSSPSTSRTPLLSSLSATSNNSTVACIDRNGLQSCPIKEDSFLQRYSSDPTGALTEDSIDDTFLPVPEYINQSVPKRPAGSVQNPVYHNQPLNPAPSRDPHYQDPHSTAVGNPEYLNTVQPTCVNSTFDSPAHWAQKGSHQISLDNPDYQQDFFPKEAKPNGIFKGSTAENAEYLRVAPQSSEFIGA

SMILES | inhibition [1] | inhibition [2] | inhibition [3] | inhibition [4] | inhibition [5] | inhibition [6] | inhibition [7] | inhibition [8] | inhibition [9] | inhibition [10] | inhibition [11] | inhibition [12] | inhibition [13] [%] | inhibition [14] | inhibition [15] | inhibition [16] | inhibition [17] | inhibition [18] | inhibition [19] | inhibition [20]
COC(=O)Nc1nc2cc(Oc3ccc(NC(=O)Nc4ccccc4)cc3)ccc2[nH]1 | -3.64% | 2.65% | 3.63% | 3.17% | 3.73% | 1.45% | 2.78% | 0.55% | 0.58% | 4.95% | 1.41% | 77.2% | 81.4 | 0.9% | -0.33% | 0.78% | 4.35% | 1.19% | 1.08% | -1.39%
O=C(O[C@H]1CN[C@H](C#Cc2cc3ncnc(Nc4ccc5c(cnn5Cc5ccccc5)c4)c3s2)C1)N1CCOCC1 | 2.46% | -0.69% | 6.27% | -1.03% | 2.39% | 1.71% | 2.7% | 2.14% | 1.05% | -1.39% | 4.15% | 0.56% | 0.22 | 72.3% | 83.3% | 14.2% | 56.2% | 25.9% | 44.2% | 0.87%
CNC(=O)c1ncccc1Nc1nc(Nc2cc3c(cc2OC)CCCN3C(=O)CN(C)C)nc2[nH]ccc12 | 53.5% | 2.8% | 7.25% | 3.62% | 4.96% | 4% | 6.37% | 0.46% | 1.22% | 2.99% | 2.18% | 2.33% | 3.8 | 1.65% | 7.76% | 4.57% | 22.4% | 4.79% | 7.78% | 13.2%
COc1cccc(-n2ncc3c(N/N=C/c4ccc(C(=O)NCCN(C)C)cc4)ncnc32)c1 | 40.9% | 18.1% | 73% | 9.47% | 46.3% | 9.98% | 53.4% | 1.25% | 1.98% | 3.74% | 22% | 7.86% | 41 | 16.7% | 56.4% | 63.6% | 90.6% | 23% | 68.7% | 0.59%
CCn1c(-c2nonc2N)nc2cncc(C(=O)NCCNC)c21 | -6.19% | 3.13% | 5.42% | 3.81% | 5.15% | 2.42% | 5.45% | -1.55% | 0.11% | 3.43% | 4.95% | 1.54% | 2.38 | 0.28% | 5.41% | 4.66% | 6.79% | 4.01% | 2.21% | 2.41%
COc1ccc(Nc2ncc(-c3ccccc3)o2)cc1OC | 3.31% | 1.21% | 24.1% | -7.7% | 4.92% | 0.75% | 2.71% | 0.8% | 2.81% | 1.21% | -1.08% | -0.12% | 5.66 | 1.83% | 5.16% | -1.38% | 2.96% | -1.19% | 0.83% | 0.72%
CC1=C(C(=O)Nc2ccc3[nH]ncc3c2)C(c2ccc(F)cc2)N=C(c2ccc(C(F)(F)F)nc2)N1 (stereo not given) | -0.71% | 2.98% | 3.72% | -0.04% | 3.01% | 2.13% | 3.49% | 0.06% | 0.16% | 1.42% | 6.65% | 1.54% | 6.22 | 3.43% | 7.73% | 4.85% | 6.69% | 2.32% | 2.72% | 0.14%
COC(=O)Nc1nc2ccc(Oc3ccc(NC(=O)Nc4cc(C(F)(F)F)ccc4F)cc3)cc2s1 | 46.6% | 0.64% | 3.2% | 0.05% | 2.68% | 1.06% | 0.36% | -0.69% | -0.85% | 4.36% | 33.4% | 62.7% | 83.6 | 1.66% | 3.16% | -2.69% | 2.24% | -1.23% | 1.41% | 0.17%
OCCCNc1nccc(-c2c(-c3ccc(F)cc3)nn3cc(C(F)(F)F)ccc23)n1 | 1.31% | 1.06% | 2.83% | 5.93% | 3.3% | 1.91% | 5.03% | 0.07% | 0.45% | 4.06% | 1.58% | 3.25% | 19.3 | 0.97% | 9.16% | 5.62% | 24.6% | 2.61% | 6.62% | 0.96%
Cc1c2ccc(N(C)c3ccnc(Nc4cccc(S(N)(=O)=O)c4)n3)cc2nn1C | 1.26% | 5.04% | 56.5% | -1.19% | 17% | 13.8% | 51.2% | -2.88% | 1.31% | 5.79% | 19% | 11.4% | 65 | -3.87% | 0.64% | 3.16% | 11.9% | 5.08% | 3.69% | 3.44%
COc1cccc(Nc2nccc(-c3cnn4ncccc34)n2)c1 | 11.4% | 2.91% | 14% | 9.52% | 21.8% | 1.39% | 10.1% | 0.35% | 4.57% | 4.74% | 11.8% | 0.85% | 4.16 | -2.03% | 5.8% | 2.1% | 9.34% | 1.66% | 3.56% | 1.52%
Nc1nccc(-c2c(-c3ccc(F)cc3)ncn2C2CCNCC2)n1 | 8.06% and 1.45% | -1.45% and 0.8% | -0.17% and 2.22% | 1.14% and -5.53% | -1.15% and 0.2% | -3.88% and 1.44% | 2.01% and 4.41% | -0.49% and -0.93% | -0.59% and 0.22% | -4.42% and 4.09% | -3.76% and 3.13% | -1.68% and 1.35% | 0.32 | -0.4% and 2.01% | 5.66% and 6.46% | -0.59% and 2.85% | 6.1% and 10.9% | -3.23% and 1.91% | 1.42% and 4.42% | -2.84% and -2.65%
COc1cc2c(cc1Nc1nc(Nc3cccc(F)c3C(N)=O)c3cc[nH]c3n1)N(C(=O)CN1CCN(C(C)C)CC1)CC2 | 2.45% | -0.36% | -0.42% | 2.26% | 3.16% | -1.33% | 3.54% | -0.03% | -1.36% | -1.06% | -3.02% | -1.78% | -0.55 | 2.48% | 17.1% | -0.57% | 15.1% | 1.65% | 13.7% | 2.59%
